# Screening data deposited in PubChem BioAssay by The Scripps Research Institute Molecular Screening Center.
# Sampled rows, rich in hits. Any-hit rate of the full collection: about 1.8%.
# PP5 primary: inhibitors of human protein phosphatase 5 (PP5). purified PP5c, OMFP substrate fluorescence. inhibition, % at 6.7 µM. hit rate 0.18% among 320,000. AID 1987;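 active = inhibition above the campaign's mean inhibition across all tested compounds plus 3 SD, cut at about 9.5% in these data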;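 note: 0% = DMSO only and 100% = 100 µM cantharidin control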
# PME-1 inh: PME-1 (human) inhibition; recombinant PME-1, FP-Rh probe fluorescence polarization; inhibition, % at 5.9 µM; hit rate 0.53% among 320,000;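 active = inhibition above the campaign mean of all compounds plus 3 SD, cut at about 26% in these data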;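 note: competitive labeling of PME-1 active site by serine hydrolase directed probe; 0% = PME-1 with DMSO and 100% = wells lacking PME-1 enzyme; inhibitors block probe labeling so polarization falls and inhibition rises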
# Target sequence (Q9Y570 whole entry, looked up): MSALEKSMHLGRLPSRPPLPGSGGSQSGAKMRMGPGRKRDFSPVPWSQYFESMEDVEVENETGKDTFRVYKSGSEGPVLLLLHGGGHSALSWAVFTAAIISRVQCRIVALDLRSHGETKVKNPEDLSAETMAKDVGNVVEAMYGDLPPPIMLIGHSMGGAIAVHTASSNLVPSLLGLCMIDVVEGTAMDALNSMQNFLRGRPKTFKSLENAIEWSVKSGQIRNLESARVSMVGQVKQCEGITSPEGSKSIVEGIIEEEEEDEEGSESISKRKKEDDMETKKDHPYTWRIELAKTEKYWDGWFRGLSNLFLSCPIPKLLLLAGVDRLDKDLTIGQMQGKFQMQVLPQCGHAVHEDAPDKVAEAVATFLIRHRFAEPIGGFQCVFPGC
# Fam108B counter: blocks mouse Fam108B hydrolase in RBBP9 counter-screen | recombinant Fam108B, FP-Rh probe fluorescence polarization | inhibition, % at 9.51 µM | hit rate 0.33% among 300,000 | AID 1947;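 active = inhibition above the screen mean inhibition plus 3 SD, computed separately per campaign, cut at about 18% in these data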;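 note: inhibitors lower polarization as less probe binds the enzyme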
# LYPLA2 counter: blocks human lysophospholipase 2, a PME1 counter-screen | hit rate 0.38% among 320,000 | AID 2177 | recombinant LYPLA2, FP-Rh probe fluorescence polarization | inhibition, % at 5.9 µM;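 active = inhibition above the screen-wide mean plus 3 SD, limit set per campaign, cut at about 26% in these data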;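 note: 0% = LYPLA2 with DMSO and 100% = wells lacking LYPLA2 enzyme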
# PP1 counter: counter-screen for PP5 inhibitors: inhibitors of human PP1-alpha; P62136; purified PP1alpha, OMFP fluorescence; inhibition, % at 6.7 µM; hit rate 0.9% among 320,000; AID 2235;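 active = inhibition above the mean inhibition of all tested compounds plus 3 SD, computed separately for each screening campaign, cut at about 15% in these data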
# LYPLA1 inh: counter-screen for PME1 inhibitors: inhibitors of human LYPLA1; O75608; recombinant LYPLA1, FP-Rh probe fluorescence polarization; inhibition, % at 5.9 µM; hit rate 0.16% among 320,000;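 active = inhibition above the mean of all tested compounds plus 3 SD, set per campaign, cut at about 14% in these data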;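 note: inhibitors block serine hydrolase probe labeling of LYPLA1 so polarization falls; 0% = enzyme with DMSO and 100% = wells lacking LYPLA1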
# Target sequence (O75608 whole entry, looked up): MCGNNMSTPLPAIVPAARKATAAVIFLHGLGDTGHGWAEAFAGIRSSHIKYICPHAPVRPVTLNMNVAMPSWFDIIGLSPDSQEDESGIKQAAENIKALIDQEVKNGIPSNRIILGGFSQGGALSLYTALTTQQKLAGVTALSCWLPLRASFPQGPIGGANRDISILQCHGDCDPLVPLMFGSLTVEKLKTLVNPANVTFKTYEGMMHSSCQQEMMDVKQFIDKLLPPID
# PP1 confirm: human PP1 phosphatase inhibition, confirmation | shares compounds with PP1 counter | purified PP1alpha, OMFP substrate fluorescence | inhibition, % at 6.7 µM | hit rate 52% among 1,900 | AID 2358;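 active = mean PP1 inhibition above a set limit taken from the earlier primary screen, cut at about 15% in these data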
# PP5 counter: counter-screen for PP1 inhibitors: human PP5 phosphatase inhibition | shares compounds with PP1 counter | purified PP5c, OMFP fluorescence | inhibition, % at 6.7 µM | hit rate 4% among 1,900 | AID 2360;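 active = mean PP5 inhibition over triplicate wells above about 9.5% taken from the earlier PP1 screen, limit read from the data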
# An asterisk follows results filed as active; nt = no result given.
SMILES,PP5 primary,PME-1 inh,Fam108B counter,LYPLA2 counter,PP1 counter,LYPLA1 inh,PP1 confirm,PP5 counter
Cc1ccccc1NC(=O)Cn1nnc2sc3c(c2c1=O)CC(C)(C)OC3,-1,-2,1,22,7,-2,nt,nt
COc1cccc(CNC(=O)c2ccccc2SCC(=O)N2CCCC2)c1,0,0,-1,1,26*,0,-5,-6
O=C(Nc1ccc(Cl)cn1)c1cccc2c(Br)cccc12,4,-9,-1,-6,0,-3,nt,nt
O=C(c1ccccc1)N1CCN(C(=O)c2nn3c(C(F)(F)F)cc(-c4ccco4)nc3c2Br)CC1,-2,-2,2,-8,19*,-3,-3,-3
CN(C)CCOc1ccc(/C(=C(/CCCl)c2ccccc2)c2ccccc2)cc1,5,1,6,0,21*,-2,-9,-1
O=C(Nc1ccc(Cl)cc1Cl)c1ccc(-c2ccccc2)cc1,-1,-4,-1,1,-4,2,nt,nt
CNC(=S)N(C)/N=C1/C(=O)N(Cc2c(Cl)cccc2Cl)c2ccccc21,2,6,nt,0,4,-2,nt,nt
O=C(CCS(=O)(=O)c1ccc(F)cc1)Nc1nc(-c2ccccn2)cs1,2,0,0,1,21*,2,44*,-1
COc1ccc2c(CC(=O)Nc3ccc(OC)nc3)coc2c1,0,-4,0,6,3,-1,nt,nt
O=C(Nc1nccs1)c1cc2c(s1)-c1ccccc1OC2,-1,-19,-10,-11,23*,-3,26*,-4
CCOC(=O)c1[nH]c(C)c(C(=O)OCC)c1C,2,-3,0,-3,1,3,nt,nt
Cc1cc(C2=NNC(=NC3CC3)SC2)c(C)n1-c1c(C)n(C)n(-c2ccccc2)c1=O,1,2,2,0,1,-3,nt,nt
Cc1ccc(N2CC(C(=O)OCc3nnc(-c4ccccc4)o3)CC2=O)cc1 (stereo unspecified),1,5,11,2,5,-1,nt,nt
COc1cc(OC)cc(C(=O)NC(C)CNc2ccc(Cl)cc2[N+](=O)[O-])c1 (stereo unspecified),3,0,-4,-4,0,0,nt,nt
CCOC(=O)c1c(NC(=O)COC(=O)c2ccc(NC(=O)CC#N)cc2)sc(C(=O)NC)c1C,-2,-71,nt,-62,20*,-43,11,-4
CC(=O)N1CCN(c2ccc(NC(=O)c3ccc([N+](=O)[O-])cc3Cl)cc2)CC1,0,3,-2,6,1,-1,nt,nt
Cc1cc(C(=O)N/N=C/c2ccc([N+](=O)[O-])o2)c(C)o1,-3,3,6,-2,0,-7,nt,nt
C/C=C/C=C\C(=O)Nc1cccc(C2=NOC3(C2)C[C@H](C(N)=O)N(C(=O)CC#N)C3)c1 (stereo partly specified),2,-6,-8,-12,19*,-4,1,-3
CCOc1cccc(CNc2ccc(O)cc2)c1OCc1ccc(Cl)cc1Cl,6,23,17,11,6,-1,nt,nt
Cc1ccc(NC(=O)CSCC(=O)N2CCCc3ccccc32)cc1,0,5,-1,1,-3,0,nt,nt
CC(CN1CCCCC1)OC(=O)/C=C/c1ccccc1 (stereo unspecified),1,6,2,3,-1,0,nt,nt
CC1=NN(c2ccccc2)C(=O)/C1=C/N(C)C,8,1,-4,-3,-3,4,nt,nt
Cn1c2ccccc2c(=O)c2c(=O)n(Cc3ccco3)c(-c3ccc(Cl)cc3Cl)nc21,1,18,-1,2,23*,-1,8,-1
O=C(COc1ccc2c3c(c(=O)oc2c1)CCCC3)N1C[C@H]2C[C@@H](C1)c1cccc(=O)n1C2,2,-1,-2,2,30*,-1,30*,-7
COc1ccc([N+](=O)[O-])cc1NC(=O)c1ccc(Br)s1,0,-28,-44,-29,18*,-10,21*,-6
SMILES,PP5 primary,PME-1 inh,Fam108B counter,LYPLA2 counter,PP1 counter,LYPLA1 inh,PP1 confirm,PP5 counter
O=C(Nc1nnc(-c2ccc3c(c2)CCCC3)o1)c1ccccc1Cl,3,-3,0,7,25*,0,25*,2
Cc1cc(C)n(-c2nc(NC(C)C)nc(NC(C)C)n2)n1,0,-3,0,1,3,0,nt,nt
Nc1ncnc2oc(-c3ccco3)c(-c3ccco3)c12,2,3,16,-4,25*,-7,16*,-2
CCOC(=O)N1CCN(S(=O)(=O)c2ccc(C(=O)NNc3nc4c(C)cc(C)cc4s3)cc2)CC1,6,4,11,4,31*,-2,19*,-2
COc1cc(OC)cc(C(=O)N2CCN(C(=O)c3cccnc3)CC2)c1,0,3,-5,-2,-3,-1,nt,nt
O=C1N=C(N2CCC(Cc3ccccc3)CC2)S/C1=C/c1cn[nH]c1-c1ccccc1,3,-34,-23,-31,21*,-22,9,-5
COc1ccc(-c2cc3nc4ccccc4n3c(N)c2C#N)cc1,-5,-7,7,3,18*,-1,17*,-4
O=C1C(=O)N(c2cccc(Cl)c2)C(c2ccccc2[N+](=O)[O-])/C1=C(\O)c1ccccc1 (stereo unspecified),2,2,-4,-4,-184,-3,2,-2
CSCCC(NC(=O)c1ccc([N+](=O)[O-])cc1Cl)C(=O)OCC(=O)NC(=O)CN1CCCC1=O (stereo unspecified),-1,2,1,3,39*,0,-1,-3
COCCNC(=O)Cn1cnc2c(cnn2-c2ccc(OC)cc2)c1=O,1,-1,-2,3,-2,1,nt,nt
CCOc1ccc(S(=O)(=O)N2CCC(C(=O)OC(C)C(=O)N(C)C3CCCCC3)CC2)cc1 (stereo unspecified),-1,8,0,6,0,-1,nt,nt
S=C(NNc1ccnc2cc(Cl)ccc12)Nc1ccc(Cl)cc1Cl,5,25,7,15,4,-4,nt,nt
CCCc1nnc2n1N=C(c1ccc(C)cc1)CS2,2,-2,8,1,-3,-2,nt,nt
CC1(c2nnc(-c3cccc(Cl)c3)o2)CC(c2ccccc2Br)=NO1 (stereo unspecified),1,2,-4,-1,-2,-1,nt,nt
COc1c(N2CCN[C@H](C)C2)c(F)cc2c(=O)c(C(=O)O)cn(C3CC3)c12,-1,0,2,-3,1,-1,nt,nt
O=C(COC(=O)/C=C/c1ccccc1)Nc1nnc(-c2ccccc2)o1,0,1,-8,-1,24*,1,30*,-4
